Active and inactive are the calls of the source.
Experiments:
[1] = E. coli DRC41 culture turbidity changes, primary screen, E. coli filamentation inducer project, strain DRC41, OD650, 48 h (AID 1152);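 note: E. coli MC1000 strain DRC41 lacking acrAB efflux pump and sulA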; details: E. coli DRC41 (acrAB sulA), higher = more signal, called active from +8 up or from −8 down
[2] = small-molecule binders of probe aLefty1, primary screen, biochemical, small-molecule microarray, 635/667 nm fluorescence (AID 1153); details: higher = more signal;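 note: score merges spot fluorescence with signal-to-noise ratio from the scanned slide images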
[3] = PSAC antagonists in infected red cells, primary screen, cell-based, P. falciparum Indochina, OD700, 1 h (AID 1154); details: P. falciparum Indochina infected RBC osmotic lysis, higher = more signal, called active from +8 up or from −8 down
[4] = PSAC antagonists in infected red cells, primary screen, cell-based, P. falciparum Indochina, OD700, 2 h (AID 1155);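 note: lysis reports solute entry through the parasite surface anion channel PSAC; channel blockers reduce lysis of infected cells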; details: P. falciparum Indochina infected erythrocytes, osmotic lysis OD700; higher = more signal, called active from +8 up or from −8 down
[5] = osmotic lysis modulators in infected erythrocytes, primary screen, PSAC antagonist project, cell-based, P. falciparum Indochina, OD700, 3 h (AID 1156); details: higher = more signal, called active from +8 up or from −8 down
[6] = PSAC antagonists in infected red cells, primary screen, cell-based, P. falciparum Indochina, OD700, 18 h (AID 1157); details: P. falciparum Indochina infected erythrocytes, osmotic lysis OD700, 18 h; higher = more signal, called active from +8 up or from −8 down
[7] = modulators of S6 phosphorylation in cells, primary screen, cell-based, A549, cytoblot, luminescence, serum-stimulated (AID 1158); details: A549 phospho-S6 cytoblot, 5 h, higher = more signal;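 note: serum-stimulated A549 lung adenocarcinoma cells; signal is phosphorylated S6 detected by cytoblot immunostaining with HRP secondary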
[8] = target: NADPH oxidase 2 (Homo sapiens) (UniProt P04839); assay: NOX2-dependent H2O2 signal modulators, primary screen, NOX inhibitor project, cell-based, HEK293-NOX2, PMA-stimulated, Amplex Red fluorescence (AID 1159); details: 45 min, higher = more signal, called active from +8 up or from −8 down; note: test concentration not given here
NADPH oxidase 2 (Homo sapiens), sequence (P04839 whole entry, looked up): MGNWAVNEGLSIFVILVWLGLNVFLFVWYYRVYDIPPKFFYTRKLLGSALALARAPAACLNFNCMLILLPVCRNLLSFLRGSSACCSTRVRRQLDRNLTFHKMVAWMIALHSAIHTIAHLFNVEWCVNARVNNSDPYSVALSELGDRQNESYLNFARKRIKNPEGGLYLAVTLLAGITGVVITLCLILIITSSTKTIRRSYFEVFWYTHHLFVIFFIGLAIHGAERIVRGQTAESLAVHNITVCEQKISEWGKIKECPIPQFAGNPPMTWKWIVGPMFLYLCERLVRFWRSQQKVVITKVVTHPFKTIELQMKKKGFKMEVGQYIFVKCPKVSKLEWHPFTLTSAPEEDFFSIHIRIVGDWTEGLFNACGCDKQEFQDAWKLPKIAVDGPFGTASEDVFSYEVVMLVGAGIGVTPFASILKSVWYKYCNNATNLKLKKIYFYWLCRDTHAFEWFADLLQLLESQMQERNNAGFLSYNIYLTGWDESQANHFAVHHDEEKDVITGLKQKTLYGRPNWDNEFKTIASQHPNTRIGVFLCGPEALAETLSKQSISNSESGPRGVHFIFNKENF

[9] = target: NADPH oxidase 4 (Homo sapiens) (UniProt Q9NPH5); assay: NOX4-dependent H2O2 signal modulators, primary screen, NOX inhibitor project, cell-based, HEK293-NOX4, tetracycline-induced, Amplex Red fluorescence (AID 1160); details: 45 min, higher = more signal, called active from +8 up or from −8 down
NADPH oxidase 4 (Homo sapiens), sequence (Q9NPH5 whole entry, looked up): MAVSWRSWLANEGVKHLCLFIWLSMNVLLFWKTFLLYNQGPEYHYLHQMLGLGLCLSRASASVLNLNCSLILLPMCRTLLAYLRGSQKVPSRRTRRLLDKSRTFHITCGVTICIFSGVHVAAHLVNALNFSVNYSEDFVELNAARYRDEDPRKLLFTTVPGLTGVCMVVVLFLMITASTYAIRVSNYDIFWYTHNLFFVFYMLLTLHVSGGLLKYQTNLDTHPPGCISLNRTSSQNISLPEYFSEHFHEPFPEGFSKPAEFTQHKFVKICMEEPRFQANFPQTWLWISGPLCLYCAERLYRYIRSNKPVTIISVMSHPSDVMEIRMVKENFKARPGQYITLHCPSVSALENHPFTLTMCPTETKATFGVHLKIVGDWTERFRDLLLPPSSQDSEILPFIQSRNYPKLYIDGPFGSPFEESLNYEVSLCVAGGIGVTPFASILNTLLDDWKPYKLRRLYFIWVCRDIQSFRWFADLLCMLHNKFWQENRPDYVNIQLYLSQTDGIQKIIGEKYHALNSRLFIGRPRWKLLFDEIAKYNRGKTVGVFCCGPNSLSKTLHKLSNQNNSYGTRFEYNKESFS

[10] = target: NADPH oxidase 5 (Homo sapiens) (UniProt Q96PH1); assay: NOX5-dependent H2O2 signal modulators, primary screen, NOX inhibitor project, cell-based, HEK293-NOX5, Amplex Red fluorescence (AID 1161); details: HEK293-NOX5, ionomycin, 45 min, higher = more signal
NADPH oxidase 5 (Homo sapiens), sequence (Q96PH1 whole entry, looked up): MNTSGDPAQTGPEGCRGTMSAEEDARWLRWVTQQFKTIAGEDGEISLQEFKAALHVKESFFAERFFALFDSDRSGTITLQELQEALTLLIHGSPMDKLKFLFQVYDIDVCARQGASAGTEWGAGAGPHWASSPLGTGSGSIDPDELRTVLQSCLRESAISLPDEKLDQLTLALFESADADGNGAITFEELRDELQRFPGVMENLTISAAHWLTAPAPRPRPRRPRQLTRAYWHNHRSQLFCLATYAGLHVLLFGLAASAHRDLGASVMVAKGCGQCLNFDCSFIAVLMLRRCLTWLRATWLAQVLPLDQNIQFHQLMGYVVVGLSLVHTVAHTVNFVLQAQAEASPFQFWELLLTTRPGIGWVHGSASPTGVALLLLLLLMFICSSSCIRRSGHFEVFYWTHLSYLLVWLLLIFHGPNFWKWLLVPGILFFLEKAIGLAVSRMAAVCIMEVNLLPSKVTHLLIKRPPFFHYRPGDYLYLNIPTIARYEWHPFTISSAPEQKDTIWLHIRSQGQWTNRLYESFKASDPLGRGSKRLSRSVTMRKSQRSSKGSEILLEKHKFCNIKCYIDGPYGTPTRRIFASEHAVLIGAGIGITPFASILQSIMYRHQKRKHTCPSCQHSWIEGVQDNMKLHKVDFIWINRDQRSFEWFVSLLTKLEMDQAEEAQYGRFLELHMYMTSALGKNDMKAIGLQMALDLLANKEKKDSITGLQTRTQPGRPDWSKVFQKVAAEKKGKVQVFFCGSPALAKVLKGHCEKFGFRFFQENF

[11] = A549 cell viability effects, profiling panel, calcein-AM fluorescence, 48 h, basal (AID 1162); details: higher = more signal; note: test concentration not given here
[12] = adipocyte viability effects, profiling panel, cell-based, 3T3-L1 adipocytes, calcein-AM fluorescence, 48 h, basal (AID 1163); details: 3T3-L1 adipocytes viability, higher = more signal; note: test concentration not given here
[13] = HepG2 cell viability effects, profiling panel, calcein-AM fluorescence, 48 h, basal (AID 1164); details: higher = more signal; note: test concentration not given here
[14] = MM1S cell viability effects, profiling panel, calcein-AM fluorescence, 48 h, basal (AID 1165); details: higher = more signal;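 note: viability of MM1S multiple myeloma cells under basal unstimulated conditions; test concentration not given here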
[15] = basal RPMI8226 viability, no added stimulus, profiling panel, cell-based, calcein-AM fluorescence, 48 h, PK04 Diversity Set (AID 1166); details: RPMI8226 myeloma viability, higher = more signal;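 note: cells grown under basal conditions without added stimulus; test concentration not given here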
[16] = basal HepG2 mitochondrial membrane potential changes, profiling panel, cell-based, JC-1 fluorescence, 24 h, 100 nL compound (AID 1167); details: higher = more signal; note: test concentration not given here
[17] = basal 3T3-L1 adipocyte mitochondrial potential changes, profiling panel, cell-based, JC-1 fluorescence, 3T3-L1 adipocytes, 24 h, 100 nL compound (AID 1168); details: JC-1 mitochondrial fluorescence, higher = more signal, called active from +8 up or from −8 down; note: test concentration not given here
[18] = basal RPMI8226 mitochondrial membrane potential changes, profiling panel, cell-based, JC-1 fluorescence, 24 h, 100 nL compound (AID 1169); details: RPMI8226 myeloma, JC-1 mitochondrial potential fluorescence, higher = more signal; note: test concentration not given here
[19] = basal MM1S mitochondrial membrane potential changes, profiling panel, cell-based, JC-1 fluorescence, 24 h, 100 nL compound (AID 1170); details: higher = more signal; note: test concentration not given here
[20] = A549 lung cancer cell viability effects, profiling panel, resazurin fluorescence, 24 h, PK04 Diversity Set (AID 1171); details: higher = more signal, called active from +8 up or from −8 down; note: test concentration not given here

Structure (SMILES) | z-score [1] | composite z-score [2] | z-score [3] | z-score [4] | z-score [5] | z-score [6] | z-score [7] | z-score [8] | z-score [9] | z-score [10] | z-score [11] | z-score [12] | z-score [13] | z-score [14] | z-score [15] | z-score [16] | z-score [17] | z-score [18] | z-score [19] | z-score [20]
CC(C)(C)OC(=O)CC[C@@]1(C(=O)N2CCCCC2)N=C(c2ccc(OCCCO)cc2)O[C@@H]1c1ccccc1 | -0.56 (inactive) | 0.349 | 26.6 (active) | 19.2 (active) | 1.79 (inactive) | 2.14 (inactive) | -0.354 | -2.08 (inactive) | 1.7 (inactive) | 0.0911 | -0.637 | 0.452 | 0.644 | -1.99 | -2.22 | 1.59 | 0.0803 (inactive) | -0.636 | 0.0287 | 0.894 (inactive)
Cc1c(NC(=O)/C(C#N)=C/c2cccc([N+](=O)[O-])c2)c(=O)n(-c2ccccc2)n1C | 0.969 (inactive) | -0.173 | 0.468 (inactive) | -0.376 (inactive) | -0.451 (inactive) | -0.481 (inactive) | 2.39 | -1.36 (inactive) | -0.497 (inactive) | 0.864 | 4.01 | 1.31 | 0.461 | 0.943 | 2.4 | 0.69 | -1.08 (inactive) | -0.122 | -0.054 | -0.133 (inactive)
C=C(CCCC)C(=O)CC[C@@H](OC(C)=O)c1ccc(CO)o1 | 0.0002 (inactive) | -0.0278 | 0.113 (inactive) | 0.0176 (inactive) | -1.18 (inactive) | 0.184 (inactive) | -0.0622 | -1.23 (inactive) | -0.538 (inactive) | -2.37 | -0.779 | 0.37 | -0.293 | 0.0178 | -0.878 | -0.885 | 0.352 (inactive) | 0.703 | -0.179 | -0.0655 (inactive)
COc1ccc([Si](C)(C)[C@@H]2[C@@H](CCO)O[C@]3(C(=O)N(Cc4cccc(N5CCOC5=O)c4)c4ccccc43)[C@H]2C)cc1 | -0.196 (inactive) | 0.0357 | 31.3 (active) | 29.8 (active) | -0.28 (inactive) | 3.29 (inactive) | 0.715 | -0.327 (inactive) | 2.15 (inactive) | 1.98 | -0.687 | -0.514 | -0.769 | -2.11 | -4.17 | 0.183 | 1.05 (inactive) | -0.978 | -1.78 | -1.76 (inactive)
[N-]=[N+]=NCc1ccccc1[C@@H]1OC(c2ccc(OCCCO)cc2)=N[C@]1(CCS(=O)(=O)c1ccccc1)C(=O)N1CCOCC1 | 1.79 (inactive) | 0.533 | 26.1 (active) | 12.5 (active) | 3.79 (inactive) | 0.45 (inactive) | 1.88 | 1.21 (inactive) | 1.18 (inactive) | 1.2 | 0.761 | 1.96 | 0.502 | 0.191 | -1.6 | 2.29 | 0.78 (inactive) | -0.356 | -0.412 | 0.218 (inactive)
COC(=O)C[C@H]1O[C@@H](CCc2ccccc2)[C@@H](C)[C@@H]1[Si](C)(C)c1ccc(OC)cc1 | -0.95 (inactive) | -0.188 | 2.54 (inactive) | 0.719 (inactive) | -0.0062 (inactive) | -0.0887 (inactive) | 0.0216 | 1.34 (inactive) | -0.0337 (inactive) | -2.06 | 1.47 | 1.27 | -0.755 | -0.843 | -3.97 | 0.453 | -0.0941 (inactive) | -1.12 | -0.0681 | 0.989 (inactive)
CCOC(=O)C1=CCC(c2ccc(F)cc2)N(S(=O)(=O)c2ccc(C)cc2)C1 (stereo not given) | -1 (inactive) | -0.147 | 1.44 (inactive) | 0.952 (inactive) | -0.421 (inactive) | 0.363 (inactive) | -0.566 | 0.396 (inactive) | -0.0222 (inactive) | 0.315 | -1.02 | -1.12 | -0.444 | -0.434 | -1.5 | -0.717 | -1.01 (inactive) | 0.641 | -1.66 | -0.0491 (inactive)
COc1cc2c(cc1O)C(c1cccs1)N(Cc1cccc(OC(F)(F)F)c1)CC2 (stereo not given) | 0.36 (inactive) | -0.0999 | 8.07 (active) | 0.192 (inactive) | 0.112 (inactive) | -0.751 (inactive) | 1.09 | -4.69 (inactive) | -2.74 (inactive) | -4.1 | -2.79 | -0.0814 | -2.37 | -3.14 | -4.49 | -2.21 | -0.019 (inactive) | -0.774 | -1.77 | -1.98 (inactive)
C[N+](C)(C)CCCC[C@@H]1NC(=O)[C@@H]2C[C@H](C(=O)NCCCCCCNC(=O)CS)[C@H](c3ccc(O)cc3)N2C1=O | -0.432 (inactive) | -0.101 | 2.2 (inactive) | 0.244 (inactive) | -3.26 (inactive) | -0.114 (inactive) | -0.489 | 0.614 (inactive) | 0.449 (inactive) | 0.0101 | -0.617 | -0.0068 | -0.0675 | -0.14 | -0.385 | 0.439 | -0.888 (inactive) | -0.111 | -0.432 | -0.382 (inactive)

Source: PubChem BioAssay
